Test systems include HCT-15 colon; HT29 colon; SNB-75 CNS; SNB-19 CNS; U251 CNS; PC-3 prostate; SK-MEL-5 melanoma; UACC-62 melanoma; LOX IMVI melanoma; SK-MEL-28 melanoma; SK-MEL-2 melanoma; SN12C renal; UO-31 renal; ACHN renal; CAKI-1 renal; A498 renal; CCRF-CEM leukemia; MOLT-4 leukemia; TK-10 renal; EKVX NSCLC.
Common to all, as to test: NCI-60 one-dose screen, 48 h (100 = growth as untreated, 0 = no growth, -100 = all killed)
Common to all, as to conditions: 10 µM unless noted

Among the data in PubChem BioAssay (NCI) are growth values, retold here.

Structures are written as SMILES. The panel holds about 83,000 compounds, 20% with a hit somewhere; the sample as a whole holds those more often.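 Note: values are percent growth. 100 is the growth of untreated cells, values between 100 and 0 indicate rising inhibition; between -100 and 0 indicates cell death.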 Calls of active or inactive are those of the source. How the source made its calls: active means growth percent below 10; inactive means the rest.

For `COc1ccc(OC)c(C(=O)c2oc3ccc(Br)cc3c2N)c1`, the growth with HCT-15 colon was 24.2% (inactive); in the assay on HT29 colon, 7.35% (active); in the assay with SNB-75 CNS, -29.4% (active); in the assay with SNB-19 CNS, 38.3% (inactive); in the assay with U251 CNS, 9.85% (active); in the assay on PC-3 prostate, -1.02% (active). Besides, the growth with SK-MEL-5 melanoma was 31.7% (inactive); in the assay with UACC-62 melanoma, 10.9% (inactive); in the assay on LOX IMVI melanoma it was 32.9% (inactive); in the assay with SK-MEL-28 melanoma it was 37.9% (inactive); in the assay with SK-MEL-2 melanoma, -9.79% (active); in the assay on SN12C renal, 39.4% (inactive). Besides, the growth in the assay with UO-31 renal is 27.5% (inactive); in the assay on ACHN renal, 50.7% (inactive); in the assay on CAKI-1 renal, 0.0162% (active); in the assay on A498 renal, -13.8% (active); in the assay with CCRF-CEM leukemia, 4.72% (active); in the assay on MOLT-4 leukemia, 19.4% (inactive).
As for `O=C(N/N=C/c1c(Cl)cccc1Cl)c1ccccc1Nc1ccnc(C(F)(F)F)c1`, the growth in the assay with HCT-15 colon is 64.8% (inactive); in the assay on HT29 colon, 90.9% (inactive); in the assay with SNB-75 CNS, 62.8% (inactive); in the assay with SNB-19 CNS it was 68.3% (inactive); with U251 CNS, 67.7% (inactive); with PC-3 prostate, 51% (inactive). The growth is 41.2% (inactive) in the assay on SK-MEL-5 melanoma; 55.6% (inactive) in the assay with UACC-62 melanoma; 62.3% (inactive) in the assay on LOX IMVI melanoma; 69.6% (inactive) with SK-MEL-2 melanoma; 75.7% (inactive) in the assay with SN12C renal; 84.1% (inactive) with UO-31 renal. Also, the growth is 95.4% (inactive) with TK-10 renal; 78.8% (inactive) with ACHN renal; 77.6% (inactive) in the assay on CAKI-1 renal; 73.6% (inactive) with A498 renal; 81.6% (inactive) in the assay with CCRF-CEM leukemia; 63.4% (inactive) in the assay with MOLT-4 leukemia.
Take `CSc1ccccc1C#C/C=C\C#Cc1ccccc1N1CCCCC1=O`: the growth was 112% (inactive) with HCT-15 colon; 94.9% (inactive) with HT29 colon; 118% (inactive) in the assay with SNB-75 CNS; 111% (inactive) in the assay with SNB-19 CNS; 93.6% (inactive) with U251 CNS; 77.7% (inactive) in the assay with PC-3 prostate. Also, the growth is 101% (inactive) with SK-MEL-5 melanoma; 78.5% (inactive) in the assay on UACC-62 melanoma; 91.8% (inactive) in the assay on LOX IMVI melanoma; 70.8% (inactive) in the assay with SK-MEL-2 melanoma; 91.5% (inactive) in the assay on EKVX NSCLC; 98.3% (inactive) in the assay with SN12C renal. For the same molecule, the growth in the assay with UO-31 renal is 34.6% (inactive); in the assay with TK-10 renal, 151% (inactive); with ACHN renal, 97.7% (inactive); with CAKI-1 renal, 95% (inactive); in the assay on A498 renal, 107% (inactive); in the assay with CCRF-CEM leukemia, 60% (inactive).
On to `CCN1C(=S)N(CC)C2Nn3c(s/c(=C4\C(=O)N(C)c5ccccc54)c3=O)=NC21` (configuration not stated), for which the growth was 35.5% (inactive) in the assay on HCT-15 colon; 14.9% (inactive) in the assay with HT29 colon; -1.67% (active) in the assay with SNB-75 CNS; 70.6% (inactive) in the assay with SNB-19 CNS; 51.4% (inactive) in the assay with U251 CNS; 38.6% (inactive) in the assay on PC-3 prostate. Further, the growth is 19.6% (inactive) with SK-MEL-5 melanoma; 48.4% (inactive) in the assay on UACC-62 melanoma; 49.2% (inactive) with LOX IMVI melanoma; 70.4% (inactive) in the assay on SK-MEL-2 melanoma; 54.6% (inactive) with EKVX NSCLC; 51.3% (inactive) in the assay with SN12C renal. The growth in the assay on UO-31 renal is 37.2% (inactive); with TK-10 renal, 96.9% (inactive); in the assay on ACHN renal, 52.5% (inactive); in the assay on CAKI-1 renal, 30.8% (inactive); with MOLT-4 leukemia it was 61.8% (inactive).
Turning to `CCn1cc(C(=O)O)c(=O)c2cc(F)c(N3CCN(S(=O)(=O)c4c(C)cc(C)cc4C)CC3)cc21`, the growth with HCT-15 colon is 71.5% (inactive); with HT29 colon, 94.8% (inactive); in the assay on SNB-75 CNS, 70.8% (inactive); in the assay on SNB-19 CNS it was 89.9% (inactive); with U251 CNS it was 83.3% (inactive); in the assay on PC-3 prostate, 61.4% (inactive). The growth in the assay with SK-MEL-5 melanoma is 79.5% (inactive); with UACC-62 melanoma, 75.9% (inactive); with LOX IMVI melanoma, 61.3% (inactive); with SK-MEL-2 melanoma it was 88.7% (inactive); in the assay on SN12C renal, 88.5% (inactive); in the assay with UO-31 renal, 33.1% (inactive). Also, the growth was 97.5% (inactive) in the assay on TK-10 renal; 75.8% (inactive) in the assay on ACHN renal; 89.5% (inactive) in the assay with CAKI-1 renal; 78.9% (inactive) in the assay with A498 renal; 75.9% (inactive) in the assay with MOLT-4 leukemia.
As for `NC(N)=NC(N)=Nc1ccccc1-c1ccccc1`, the growth in the assay with HCT-15 colon was 108% (inactive); with HT29 colon, 112% (inactive); with SNB-75 CNS it was 97.4% (inactive); with SNB-19 CNS, 111% (inactive); in the assay with U251 CNS, 106% (inactive); with PC-3 prostate, 103% (inactive). Further, the growth in the assay on SK-MEL-5 melanoma was 107% (inactive); in the assay on UACC-62 melanoma, 108% (inactive); in the assay with LOX IMVI melanoma, 102% (inactive); in the assay with SK-MEL-2 melanoma, 109% (inactive); with EKVX NSCLC, 111% (inactive); with SN12C renal, 105% (inactive). Besides, the growth in the assay with UO-31 renal is 99.3% (inactive); in the assay with TK-10 renal, 108% (inactive); in the assay with ACHN renal it was 106% (inactive); with CAKI-1 renal, 89.8% (inactive); in the assay with A498 renal it was 113% (inactive); in the assay with CCRF-CEM leukemia it was 113% (inactive).
As for `CC(Br)C(O)c1cc2c(cc1Br)OCO2` (configuration not stated), the growth in the assay on HCT-15 colon is 102% (inactive); in the assay with HT29 colon, 114% (inactive); with SNB-75 CNS it was 88% (inactive); in the assay with SNB-19 CNS, 112% (inactive); in the assay with U251 CNS, 102% (inactive); in the assay with PC-3 prostate, 98.6% (inactive). Further, the growth in the assay with SK-MEL-5 melanoma is 102% (inactive); in the assay on UACC-62 melanoma, 98.9% (inactive); in the assay on LOX IMVI melanoma, 93.2% (inactive); with SK-MEL-2 melanoma, 115% (inactive); in the assay on EKVX NSCLC, 104% (inactive); in the assay on SN12C renal, 112% (inactive). Besides, the growth in the assay with UO-31 renal was 88.6% (inactive); in the assay with TK-10 renal, 114% (inactive); in the assay on ACHN renal it was 109% (inactive); in the assay on CAKI-1 renal it was 90.5% (inactive); in the assay with A498 renal it was 127% (inactive); in the assay with CCRF-CEM leukemia, 101% (inactive).
Take `Nc1ccccc1C#C/C=C\C#Cc1cccc(O)c1`: the growth is 44.1% (inactive) in the assay on HCT-15 colon; 76.2% (inactive) with HT29 colon; 42.8% (inactive) with SNB-75 CNS; 88.4% (inactive) in the assay on SNB-19 CNS; 43% (inactive) with U251 CNS; 64.2% (inactive) with PC-3 prostate. In addition, the growth with SK-MEL-5 melanoma was 34% (inactive); with UACC-62 melanoma, 23.8% (inactive); in the assay with LOX IMVI melanoma it was 45.8% (inactive); in the assay with SK-MEL-2 melanoma, 20.2% (inactive); in the assay with EKVX NSCLC it was 71.8% (inactive); in the assay with SN12C renal, 67.2% (inactive). Moreover, the growth was 12.4% (inactive) in the assay on UO-31 renal; 83.8% (inactive) with TK-10 renal; 36.4% (inactive) in the assay on ACHN renal; 31.3% (inactive) in the assay on CAKI-1 renal; 78.6% (inactive) in the assay with A498 renal; 27.1% (inactive) with MOLT-4 leukemia.
